Assay in all cases: NCI-60 one-dose screen, 48 h (100 = growth as untreated, 0 = no growth, -100 = all killed)
One assay deals with HCT-15 colon. To be noted: 10 µM unless noted.
Another assay concerns HT29 colon. To be noted: 10 µM unless noted.
The next assay deals with SNB-75 CNS. To be noted: 10 µM unless noted.
The next assay relates to SNB-19 CNS. To be noted: 10 µM unless noted.
The subject of the next assay is U251 CNS. As to conditions: 10 µM unless noted.
For another assay, the system named is PC-3 prostate. To be noted: 10 µM unless noted.
The subject of a further assay is SK-MEL-5 melanoma. As to conditions: 10 µM unless noted.
For the next assay, the system named is UACC-62 melanoma. As to conditions: 10 µM unless noted.
In the next assay the test system is LOX IMVI melanoma. As to conditions: 10 µM unless noted.
In another assay the test system is SK-MEL-28 melanoma. As to conditions: 10 µM unless noted.
The next assay deals with SK-MEL-2 melanoma. To be noted: 10 µM.
The next assay deals with EKVX NSCLC. To be noted: 10 µM unless noted.
A further assay has as its system SN12C renal. As to conditions: 10 µM unless noted.
The subject of a further assay is UO-31 renal. As to conditions: 10 µM unless noted.
Another assay has as its system TK-10 renal. As to conditions: 10 µM unless noted.
Another assay relates to CAKI-1 renal. To be noted: 10 µM unless noted.
Another assay relates to CCRF-CEM leukemia. As to conditions: 10 µM unless noted.
A further assay concerns MOLT-4 leukemia. To be noted: 10 µM unless noted.
The next assay relates to ACHN renal. As to conditions: 10 µM unless noted.
The test system of a further assay is A498 renal. As to conditions: 10 µM unless noted.

We go through eight compounds from PubChem BioAssay (NCI).

About 83,000 compounds went through this panel and 20% of them were active in at least one assay; those are over-represented in the sample as a whole.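 Cells were grown in 96-well plates and exposed to the test compound at a single concentration for 48 hours; results are reported as percent growth, with values below 10 considered active.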 Values without a mark were called inactive. Calls of active or inactive are those of the source.

Turning to `COc1ccc2c(CCC(c3ccccc3)c3ccccc3)c3[n+](cc2c1OC)CCc1cc2c(cc1-3)OCO2`, the growth was 47.1% in the assay on HCT-15 colon; 6.26% (active) in the assay on HT29 colon; 37.1% in the assay on SNB-75 CNS; 20.6% with SNB-19 CNS; 10.5% in the assay on U251 CNS; -39.8% (active) in the assay with PC-3 prostate. In addition, the growth is -99.6% (active) in the assay with SK-MEL-5 melanoma; -43.5% (active) in the assay with UACC-62 melanoma; -58.5% (active) with LOX IMVI melanoma; 3.87% (active) with SK-MEL-28 melanoma; -15% (active) in the assay on SK-MEL-2 melanoma; 24.7% in the assay on EKVX NSCLC. Besides, the growth with SN12C renal was 0.0445% (active); with UO-31 renal, 45.6%; with TK-10 renal, 8.09% (active); in the assay with CAKI-1 renal, 60.2%; with CCRF-CEM leukemia, 6.45% (active); in the assay with MOLT-4 leukemia, -10.1% (active).
Take `Cc1cc(N(CCNc2ccnc3cc(Cl)ccc23)Cc2cccs2)nc(Cl)n1`: the growth in the assay with HCT-15 colon is 1.01% (active); in the assay with HT29 colon it was -21.5% (active); in the assay with SNB-75 CNS, -84.5% (active); in the assay on SNB-19 CNS it was 38.3%; in the assay with U251 CNS, -57.3% (active); with PC-3 prostate, 21.1%. Besides, the growth is -31.2% (active) in the assay with SK-MEL-5 melanoma; 13.4% in the assay on UACC-62 melanoma; -74.4% (active) in the assay with LOX IMVI melanoma; -43.4% (active) in the assay on SK-MEL-28 melanoma; -58.2% (active) in the assay on SK-MEL-2 melanoma; 33.9% in the assay with EKVX NSCLC. Besides, the growth in the assay on SN12C renal is -15.9% (active); in the assay on UO-31 renal, -79.4% (active); in the assay on TK-10 renal, -93% (active); with ACHN renal it was -88% (active); in the assay on CCRF-CEM leukemia it was -2.45% (active); in the assay with MOLT-4 leukemia, -38.2% (active).
As to `COc1cnc2c(c1)C(=O)c1c-2n(CCCn2ccnc2)c(=O)c2cc(Cl)ccc12`, the growth in the assay on HCT-15 colon is 28.9%; in the assay with HT29 colon, -31.5% (active); in the assay on SNB-75 CNS, 19%; with SNB-19 CNS, 20.2%; with U251 CNS it was -31% (active); with PC-3 prostate, 24.8%. The growth in the assay on SK-MEL-5 melanoma is -49.9% (active); in the assay on UACC-62 melanoma, -43.1% (active); in the assay with LOX IMVI melanoma, -52.5% (active); in the assay with SK-MEL-28 melanoma it was 52.2%; with SK-MEL-2 melanoma, 50%; with EKVX NSCLC, 40.2%. Besides, the growth in the assay with SN12C renal was 10%; with TK-10 renal, 45.9%; in the assay with ACHN renal it was -3.65% (active); with A498 renal, -41.2% (active); with CCRF-CEM leukemia, -11.9% (active); in the assay with MOLT-4 leukemia it was -23.6% (active).
For `Cc1nc(Nc2n[nH]c3c2CN(C(=O)N[C@H](CN(C)C)c2ccccc2)C3(C)C)c2sccc2n1`, the growth with HCT-15 colon was 20%; in the assay on HT29 colon, -29.6% (active); in the assay on SNB-75 CNS, -80% (active); in the assay on SNB-19 CNS, 0.125% (active); in the assay on U251 CNS, -22.7% (active); with PC-3 prostate, -10% (active). Also, the growth was -84.9% (active) with SK-MEL-5 melanoma; -87% (active) in the assay on UACC-62 melanoma; -41.3% (active) in the assay on LOX IMVI melanoma; -33.7% (active) in the assay on SK-MEL-28 melanoma; 12.9% in the assay on EKVX NSCLC; -6.2% (active) in the assay on SN12C renal. For the same compound, the growth in the assay with UO-31 renal is -11.3% (active); in the assay with TK-10 renal, -30.1% (active); in the assay with ACHN renal it was 3.72% (active); in the assay on CAKI-1 renal, -5.88% (active); in the assay with A498 renal, -72.9% (active); with CCRF-CEM leukemia it was 1.05% (active).
Regarding `CC(=O)CC1CCCC1c1ccc2ccccc2c1` (configuration not stated), the growth is 103% in the assay on HCT-15 colon; 95.8% in the assay with HT29 colon; 93.8% with SNB-75 CNS; 104% in the assay with SNB-19 CNS; 94.4% in the assay with U251 CNS; 91.9% in the assay on PC-3 prostate. Besides, the growth with SK-MEL-5 melanoma was 101%; with UACC-62 melanoma it was 99.6%; with LOX IMVI melanoma it was 97.8%; in the assay on SK-MEL-28 melanoma, 103%; in the assay on EKVX NSCLC it was 102%; in the assay on SN12C renal, 105%. The growth with UO-31 renal was 84.7%; with TK-10 renal, 91.5%; in the assay with ACHN renal, 101%; in the assay with CAKI-1 renal, 98.6%; in the assay on A498 renal, 97.6%; with CCRF-CEM leukemia it was 97.6%. In the assay with MOLT-4 leukemia, the growth was 99.2%.
For `CN(C)C[C@@H]1CCn2cc(c3ccccc32)C2=C(C(=O)NC2=O)c2cn(c3ccccc23)CCO1`, the growth in the assay on HCT-15 colon is -31.7% (active); with HT29 colon, 0.848% (active); with SNB-75 CNS, -76.1% (active); in the assay on SNB-19 CNS, 15.3%; in the assay on U251 CNS it was -70.8% (active); in the assay with PC-3 prostate, 0.163% (active). For the same compound, the growth in the assay on SK-MEL-5 melanoma is 22.5%; in the assay with UACC-62 melanoma it was 43%; with LOX IMVI melanoma it was -70.1% (active); with SK-MEL-28 melanoma it was -92.6% (active); in the assay with EKVX NSCLC, 30.5%; in the assay with SN12C renal, -59.7% (active). For the same compound, the growth in the assay with UO-31 renal is -49.1% (active); with TK-10 renal, 11.5%; in the assay with ACHN renal, -89.9% (active); in the assay with CAKI-1 renal, -3.96% (active); in the assay with A498 renal it was -4.95% (active); with CCRF-CEM leukemia it was -0.337% (active). In addition, in the assay with MOLT-4 leukemia, the growth was -4.3% (active).
For `Cc1ccc(-c2cc3c(SCC(=O)Nc4cc(C(F)(F)F)ccc4Cl)nccn3n2)cc1`, the growth is 20.1% in the assay with HCT-15 colon; -18.8% (active) in the assay with HT29 colon; 95.3% in the assay on SNB-75 CNS; 102% in the assay on SNB-19 CNS; 60% in the assay with U251 CNS; 41.1% with PC-3 prostate. In addition, the growth in the assay on SK-MEL-5 melanoma was 48.1%; with UACC-62 melanoma, 97.5%; in the assay on LOX IMVI melanoma it was -6.48% (active); in the assay with SK-MEL-28 melanoma, 84.8%; in the assay with SK-MEL-2 melanoma, 85.4%; in the assay with SN12C renal, 73.6%. For the same compound, the growth in the assay with UO-31 renal is 30.4%; with TK-10 renal, 91.3%; in the assay with ACHN renal, 40.4%; in the assay on A498 renal, 71.3%; with CCRF-CEM leukemia, 20.3%; in the assay on MOLT-4 leukemia, 5.39% (active).
As to `COc1ccc(C(=O)N2c3ccccc3Sc3ccccc32)c(F)c1`, the growth was 27.3% with HCT-15 colon; 5.07% (active) with HT29 colon; -11.3% (active) with SNB-75 CNS; 35.8% in the assay with SNB-19 CNS; 33.6% in the assay on U251 CNS; 29.8% with PC-3 prostate. In addition, the growth with SK-MEL-5 melanoma was 15.7%; with UACC-62 melanoma it was 22.6%; in the assay with LOX IMVI melanoma, 40.3%; in the assay with SK-MEL-28 melanoma, 58.9%; in the assay with EKVX NSCLC it was 44%; in the assay on SN12C renal it was 60.8%. The growth is 49.2% in the assay on UO-31 renal; 44.5% in the assay on TK-10 renal; 48.4% with ACHN renal; 45.3% with CAKI-1 renal; 2.13% (active) in the assay with A498 renal; 17% in the assay on CCRF-CEM leukemia. For the same compound, the growth in the assay on MOLT-4 leukemia was 27.1%.
